Source: ChEMBL document CHEMBL1201862, “PubChem BioAssay data set” (2004)
Screen size: about 52,000 sequences; about 3,900 (7.5%) were called active. Rule as the data show it: active = GI50 up to about 1.1 µM and inactive = higher. Only a sample is shown. Results with a measured potency or affinity are listed apart.

Tested on: RXF 393

Substance	GI50 [µM]
[Bis(aminomethyl)tetramethylenesilane]tetrachloropaltinum(IV), CHEMBL2146189	25.4
[Bis(aminomethyl)pentamethylenesilane]tetrachloropaltinum(IV), CHEMBL2146204	7.35
[Bis(aminomethyl)dimethylsilane]tetrachloroplatinum(IV), CHEMBL2146190	3.59
[Bis(aminomethyl)dimethylsilane]dichloroplatinum (II), CHEMBL2146201	34.2
[Bis(aminomethyl)pentamethylenesilane]dichloropaltinum(II), CHEMBL2146202	2.92
cis-Bis[[(trimethylsilyl)methyl]amino]tetrachloroplatinum(IV), CHEMBL2146191	2.72
[Bis(aminomethyl)tetramethylenesilane]dichloropaltinum(II), CHEMBL2146205	12.6
[Bis(aminomethyl)diethylsilane]tetrachloroplatinum(IV), CHEMBL2146203	17.4
CISPLATIN, CHEMBL11359	3.33
mu-(1,7-nanodiamine-N,N')bis-(cis-aminedichloroplatimum (II)), CHEMBL2146215	15.4
